DT40 TDP1 CPT: DT40-hTDP1 cell growth loss with CPT; AID 686979; hit rate 12% among 420,000; chicken DT40 Tdp1-/-;hTDP1 cells + 20 nM CPT, ATP luminescence, 48 h; Potency, µM (series often up to 46.2 µM), inactives show at the top dose activity change, negative = growth inhibition, actives largely listed as inhibitors; further: potency means the concentration at half of the fitted maximal effect; nearly all actives have a fitted effect of over 55% in size
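Chicken DT40 Tdp1-/- cells stably complemented with human TDP1 were seeded at 400 cells/well in medium containing 20 nM camptothecin, exposed to pin-transferred compounds, and grown at 37 °C for at least 48 hr. Viability was read as ATP luminescence.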
HT1080 IDH1KD tx: HT-1080 IDH1 knockdown cell toxicity (counter line); HT-1080 IDH1 knockdown viability, ATP luminescence, 48 h; Potency, µM (doses to about 46.1 µM), for the others: at the top dose activity, negative = toxicity, actives largely listed as cytotoxic; hit rate 2% among 360,000;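 further: potency means the concentration at half of the fitted maximal effect; 0% = DMSO wells and -100% = cell-free medium wells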
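Viability of IDH1-knockdown HT-1080 fibrosarcoma cells was assessed by CellTiter-Glo after 48 h at 37 °C with titrated compound; concentration-effect curves were classified by fit quality and response size.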
ELG1 DNA repair: ELG1-dependent DNA repair inhibition | HEK293T ELG1-luciferase reporter, luminescence, 16 h; DNA damage induced by 5-fluorouridine | Potency, µM (doses to about 46.1 µM), for the others: at the top dose activity change, negative = inhibition, hits mostly inhibitors | hit rate 2.3% among 330,000 | AID 504467; further: potency means the concentration at half of the fitted maximal effect; nearly all actives have a fitted effect of over 55% in size
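Luminescence from the luciferase reporter, measured 30 min after ONE-Glo reagent at room temperature, was the read-out. Beforehand, 2,000 cells per well were exposed for 16 hr at 37 °C to 5-fluorouridine together with compound or vehicle.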
TDP1 cell noCPT: qHTS for Inhibitors of human tyrosyl-DNA phosphodiesterase 1 (TDP1): qHTS in cells in absence of CPT; hit rate 15% among 420,000; Potency, µM (top dose mostly 46.2 µM), inactives show at the highest dose activity change, negative = growth inhibition, most hits filed as inhibitors; DT40 Tdp1-/- hTDP1 cells, no CPT, ATP luminescence, 48 h; further: potency means the concentration at half of the fitted maximal effect; nearly all actives have a fitted effect of over 55% in size
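Chicken DT40 Tdp1-/- cells complemented with human TDP1, screened without camptothecin (DMSO vehicle only), 400 cells/well. Compounds pin-transferred, cells incubated at 37 °C for at least 48 hr. Growth read as ATP-dependent luminescence (CellTiter-Glo, 30 min at RT).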
HT1080NT lethal: kills 2HG-producing HT-1080-NT fibrosarcoma cells; AID 686970; hit rate 1.6% among 360,000; Potency, µM (series often up to 46.1 µM), without a hit: at the highest dose activity, negative = less viability, usual class: cytotoxic; HT-1080-NT fibrosarcoma viability, CellTiter-Glo ATP luminescence, 48 h;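 further: NT is the 2HG producing partner of a matched IDH1 knockdown line; potency means the concentration at half of the fitted maximal effect; 0% = DMSO-treated cells and -100% = media-only wells without cells; nearly all actives have a fitted effect of over 55% in size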
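Viability of the 2HG-overproducing fibrosarcoma line after 48 hours of compound exposure at 37 degrees C was determined by luminescence with CellTiter-Glo, and concentration-effect curves were then fitted and categorized.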
IL-1B inflam inh: inhibitors of inflammasome signaling (IL-1 beta secretion) | THP-1 LPS/ATP IL-1B secretion, AlphaLISA, 16 h; hits give low values | activity change, % at 57.5 µM | hit rate 4.7% among 360,000; in the data active means activity change below about -50%; inconclusive means mostly about -30% to -49%
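THP-1 cells pretreated 1 hr with compounds (up to 57.5 uM final), then stimulated with LPS (250 ng/mL final) plus ATP (1.25 mM final); secreted IL-1B measured by AlphaLISA after 16 hr, decreased signal indicating inhibition.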
* marks the source's active call; other numbers are inactive results; ? = inconclusive; · = no result shown; [ ] = remark or other dose. This is a sample that favours compounds with a hit; in the whole collection about 19% have one here. Unless noted, the call rests on the fitted dose curve; in most records, active means well fitted curve in the direction sought with a large enough effect; inconclusive means small, poorly fitted or top-dose-only effect, or another doubt; inactive means no such curve, though single readings can be large; an effect the other way counts as inactive or inconclusive. Unless noted, on the % scale 0 is the no-effect control and ±100 the full control effect.

SMILES	DT40 TDP1 CPT	HT1080 IDH1KD tx	ELG1 DNA repair	TDP1 cell noCPT	HT1080NT lethal	IL-1B inflam inh
CCc1ccccc1NC(=O)COC(=O)c1c(C)nsc1NC	7.3µM*	-11%	0%	2.9µM*	4.1µM*	15
O=C(COc1ccc(Cl)cc1Cl)NC(=S)N1CCCc2ccccc21	?	?	0%	21µM*	?	-12
O=C(CSc1nnc(-c2c[nH]c3ccccc23)o1)N1CCCCC1	-29%	-24%	?	?	-13%	-11
O=C(NCc1nc2ccccc2[nH]1)c1cccc(S(=O)(=O)N2CCOCC2)c1	-4%	1%	14%	2%	19%	34
CN(C1CCCCC1)S(=O)(=O)c1ccc(=S)[nH]c1	?	9%	18%	?	8%	6
CN(CCc1ccccc1)C(=O)c1ccc(NC(=O)Cc2ccc(NC(=O)C3CCN(C(=O)C4CCCCC4)CC3)cc2)cc1	?	?	·	16µM*	-20%	2
COc1ccc(CCNC(=O)CCN2C(=O)c3cccc4cccc(c34)C2=O)cc1OC	?	13%	3%	10%	8%	-2
Cc1nc2c(c(SCC(=O)Nc3ccccc3C(F)(F)F)n1)CCC2	?	·	·	21µM*	·	·
COc1ccc(-c2nnc(SCC(=O)Nc3cccc(F)c3)s2)cc1	-16%	·	·	-8%	·	·
Cc1cc(C)c2c(n1)nn1c(C)c(CCC(=O)NCc3ccccc3Cl)c(C)nc21	4%	·	·	-18%	·	·
CC1=C(c2ccc(Cl)cc2)S(=O)(=O)N=C1N1CCN(c2cccc(C(F)(F)F)c2)CC1	8.2µM*	·	·	21µM*	·	·
O=C(C=Cc1ccc2c(c1)OCO2)c1ccccc1	?	16µM*	·	16µM*	?	-72*
COc1ccccc1N1CCN(C(=O)c2ccccc2N(C)S(=O)(=O)c2ccc(C)cc2)CC1	?	6%	-10%	16µM*	-2%	5
COC(=O)c1ccc(C(=O)Nc2ccc(F)cc2)cc1	10µM*	-12%	?	8.2µM*	-16%	11
CCOC(=O)c1c(C)[nH]c(C)c1C(=O)COC(=O)c1ccc(S(=O)(=O)N(CC)CC)cc1	-20%	-25%	-19%	-16%	0%[9.24 µM]	7
Cc1oc(-c2ccccc2)nc1CNS(=O)(=O)c1ccc(Cl)cc1	?	·	·	-30%	·	·
CCOC(=O)[C@]12CCC=C1N(Cc1ccc(Cl)cc1Cl)C(=O)[C@H](CC(=O)N1CCCCC1)C2	?	?	·	?	?	13
N/C(Cc1cccc2ccccc12)=N\OC(=O)c1ccc2c(c1)OCO2	16µM*	-1%	3%	21µM*	-4%	16
COc1ccc(OC)c(NC(=O)CSc2nc3n[nH]c(C)c3c(=N)n2-c2cccc(Cl)c2C)c1	?	23µM*	?	16µM*	-18%	-28
CCOc1ccc(/C=C2/C(=O)N(c3ccc(OC)cc3)C(=S)N2CC(=O)OC)cc1OCC	?	-7%	?	?	-11%	29
COc1cc2c(cc1OC)C(c1ccc3c(c1)OCO3)CC(=O)N2 (stereo not given)	5%	?	0%	?	?	25

Compound activity (PubChem BioAssay)
